Bioassay records as filed in PubChem BioAssay.
In the library only some 4.9% were active in any assay of this set; here they are far more common.
NALP1 inh: NALP1 inhibition. S. cerevisiae NALP1/ASC/caspase-1 growth, X-gal OD620, 72 h. inhibition, % at 10 µM. 280,000 tested, 0.61% active. AID 2071; in the data active = inhibition mostly above about 24%, no sharp cut-off; inactive = mostly below about 32%
tim23-1 inh: inhibits growth of tim23-1 mutant yeast; S. cerevisiae tim23-1 growth, BacTiter-Glo luminescence, 24 h; inhibition, % at 20 µM; 330,000 tested, 1.3% active; AID 463212;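 active = growth inhibition of the mutant yeast at or above 50%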;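 also: temperature-sensitive mutant grown at 25 °C; plate controls were DMSO-treated mutant yeast for no effect and medium wells lacking yeast for full effect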
tim10-1 inh: growth inhibitors of tim10-1 mutant yeast; S. cerevisiae tim10-1 ts strain growth, BacTiter-Glo, 24 h; inhibition, % at 20 µM; 330,000 tested, 2.2% active;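 active = inhibition of at least 40%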;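 also: mutant grown at 25 °C; 0% = DMSO wells with yeast and 100% = wells holding no yeast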
SKKanGAS inh: blocks kanamycin growth of S. pyogenes SKKanGAS strain | BacTiter-Glo, 6 h | inhibition, % at 7.5 µM | 300,000 tested, 1.3% active | AID 1662;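 active = mean replicate score, as percent of positive control median, at least 50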;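 also: strain carries kanamycin resistance gene driven by streptokinase promoter and grows in 40 µg/ml kanamycin; loss of luminescence reflects streptokinase promoter inhibition or plain growth inhibition; 0% = median of DMSO wells and 100% = positive control at its reference dose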
NLRP3 yeast inh: NALP3 inhibition in yeast | inhibition, % at 10 µM | 330,000 tested, 0.39% active | Yeast reconstituted NLRP3/ASC/caspase-1, beta-gal luminescence, 24 h;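 active = inhibition of 50% or more; inactive = inhibition below 50%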;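 also: plate controls were induced DMSO wells for no effect and uninduced yeast grown without galactose for full effect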
TIM10 inh: TIM10 yeast growth inhibition; S. cerevisiae TIM10 strain growth, BacTiter-Glo luminescence, 24 h; inhibition, % at 10 µM; 330,000 tested, 1.4% active; AID 463195;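 active = inhibition of 40% or more at the single tested concentration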;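 also: wild-type TIM10 isogenic control strain grown at permissive 25 °C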
NALP3 yeast conf: confirmation of NALP3 inhibitors in yeast | shares compounds with NLRP3 yeast inh | inhibition, % at 10 µM | 1,300 tested, 81% active | yeast expressing human NALP3, luminescence | AID 435006; in the data active = inhibition above about 48%
Casp1-ASC yeast: caspase-1-ASC yeast counter-screen hit | inhibition, % at 10 µM | 1,000 tested, 66% active | shares compounds with NLRP3 yeast inh | yeast expressing Caspase-1-ASC, luminescence counter screen
NALP3 yeast rt: yeast NALP3 inhibition, confirmed on retest; shares compounds with NLRP3 yeast inh; yeast expressing human NALP3, luminescence read-out; inhibition, % at 10 µM; 1,000 tested, 53% active
The depositor's hits bear a star; x = not tested or not shown. Rule as the data show it, unless noted: active = inhibition above about 50%; inactive = the rest.

SMILES	NALP1 inh	tim23-1 inh	tim10-1 inh	SKKanGAS inh	NLRP3 yeast inh	TIM10 inh	NALP3 yeast conf	Casp1-ASC yeast	NALP3 yeast rt
Cc1ccc(OCc2nc(-c3ccccn3)no2)cc1	-4	46	32	1	56*	27	70*	72*	64*
Cc1ccc2c(c1)CCCN2C(=O)c1cc(C)c(C)s1	x	24	14	x	52*	-12	59*	44	35
COc1cc(C(C[N+](=O)[O-])c2c(N)n(C)c(=O)n(C)c2=O)ccc1O (stereo unspecified)	-4	48	-4	1	50*	28	32	x	x
Cc1ccccc1N=Nc1c(C)[nH]n(-c2ccccc2)c1=O	-10	x	x	x	x	x	x	x	x
CCN(CC)S(=O)(=O)c1cc(OC)c(Cl)cc1Cl	21	11	-21	6	55*	-16	64*	53*	50*
CC(=O)Oc1c(/C=C(\C#N)C(N)=O)[nH]c2ccccc12	30	x	x	-17	x	x	x	x	x
COc1ccc(/C=C/C(=O)NC(=S)NCc2ccccc2)cc1OC	4	31	33	-1	13	29	x	x	x
COc1cccc(NC(=O)Nc2ccc3c(c2)OCO3)c1	13	-5	-25	8	10	8	x	x	x
O=C(Nc1ccc(Nc2ccccc2)cc1)c1cccc(F)c1	16	20	-39	1	57*	5	72*	51*	57*
CCCCCC(=O)N1CCN(CCN=CC2=C(O)CC(c3ccco3)CC2=O)CC1 (stereo unspecified)	-15	19	9	-5	53*	14	54*	43	52*
COc1ccc(CCC(=O)Nc2ccc(Cn3ccnc3)cc2)cc1	19	0	11	-2	10	4	x	x	x
Cc1ccc(OCc2nc(-c3cccnc3)no2)cc1C	12	16	13	-11	51*	4	61*	36	40
CSc1ccc(/C=N/NC(=O)CN2CCN(Cc3ccccc3)CC2)cc1	30	17	0	10	10	8	x	x	x
Cn1c(N2CCOCC2)c(/C=N/OC(=O)c2ccc(F)cc2)c2ccccc21	4	17	38	8	65*	9	84*	61*	56*
CC(=O)[C@H]1CCC2C3CC=C4C[C@@H](O)CC[C@]4(C)C3CC[C@@]21C (stereo partly specified)	x	17	11	x	53*	7	64*	x	x
NCCc1nnc(SCc2ccccc2F)o1	16	1	9	11	63*	4	74*	68*	70*
NN1C(=O)/C(=C\c2ccco2)SC1=S	21	1	6	2	7	-26	x	x	x
O=C(O)C1CSC(CCc2ccccc2)N1 (stereo unspecified)	-28	-43	2	-3	5	-7	x	x	x
COc1ccc(C(C)(C)C)cc1NC(=O)c1cncc(Br)c1	5	35	38	-12	56*	-6	62*	58*	55*
Cc1nc2ccccc2cc1C(=O)N(C)Cc1ccccc1	10	-3	-1	-3	23	-7	x	x	x
C[C@]12C=C[C@H](O)CC1=CCC1C2CC[C@@]2(C)C1CCC21OCCO1 (stereo partly specified)	x	29	5	x	57*	16	71*	x	x
O=C(O/N=C(/c1ccccc1)c1ccncc1)c1cccc(F)c1	-7	37	29	2	7	39	x	x	x
CC[C@]12c3[nH]c4cc(-c5ccco5)ccc4c3CCN1C(=O)[C@@H](CC(=O)NCCCn1ccnc1)C[C@@H]2C(=O)N1CCN(C(=O)C2CC2)CC1	x	24	2	x	x	-6	x	x	x
Cc1nc2cc(NC(=O)c3ccc([N+](=O)[O-])s3)ccc2s1	13	44	20	16	61*	34	68*	x	x
CC1CCCCN1C(=O)c1cc(-c2ccc(Cl)c(Cl)c2)on1 (stereo unspecified)	9	30	15	-11	17	21	x	x	x
SMILES	NALP1 inh	tim23-1 inh	tim10-1 inh	SKKanGAS inh	NLRP3 yeast inh	TIM10 inh	NALP3 yeast conf	Casp1-ASC yeast	NALP3 yeast rt
CC(C)CC1NC(=O)c2ccccc2-n2c1nc1ccc(F)cc1c2=O (stereo unspecified)	x	12	12	x	9	10	x	x	x
CCCNC(=O)c1cc2c3ccccc3n(C)c2s1	55	44	36	-2	51*	31	50*	35	25
CC1=CC2=NC(=O)/C(=C\c3cccn3CCOc3cccc(C)c3)C(=N)N2O1	47	28	14	-2	60*	12	3	x	x
CSc1nnc(NC(=O)C2CCCCC2)s1	x	9	-7	x	55*	-6	75*	58*	38
Cc1[nH]n(-c2ccc([N+](=O)[O-])cc2)c(=O)c1C=NCC1CCCO1 (stereo unspecified)	-2	9	15	-1	5	10	x	x	x
Cn1c(C(=O)N2CCCc3ccccc32)cc2sccc21	-2	45	21	-7	51*	31	64*	40	35
CCC(C)NC(=O)C1CCC(CNS(=O)(=O)c2ccccc2)CC1 (stereo unspecified)	-3	-13	5	-1	11	-13	x	x	x
Cc1ccccc1NC(=O)CN1C(=O)S/C(=C\c2cccn2-c2cccc(C(=O)O)c2)C1=O	-13	-6	-6	3	14	-19	x	x	x
Cc1cc(NC(=O)c2ccc(F)cc2F)n(-c2nc3ccccc3[nH]2)n1	0	-11	31	-11	8	-21	x	x	x
CN(C)/C=C1\C(=O)Nc2ccccc21	-6	6	-16	-4	7	1	x	x	x
O=S(=O)(c1ccc(Cl)cc1)n1ccc2cccnc21	-3	17	-4	5	61*	-7	61*	56*	41
COC(=O)C(C)Oc1ccc(-c2nccc(-c3cccs3)n2)cc1 (stereo unspecified)	21	36	36	-4	-9	11	x	x	x
CCOc1cc(C)c(S(=O)(=O)N2CCCCC2)cc1C	1	13	-2	23	74*	-12	76*	80*	65*
N#Cc1cc(-c2ccccc2)nc(NN)n1	-2	30	29	-3	23	23	x	x	x
CCC1Nc2ncnc(N3CCN(c4ccccn4)CC3)c2N(Cc2ccc(Cl)cc2)C1=O (stereo unspecified)	x	21	-7	8	51*	7	60*	38	52*
O=C(CSc1nnc(-c2ccccn2)n1Cc1ccco1)c1ccc(Cl)cc1	-20	35	14	1	18	3	x	x	x
